# Measurements taken from PubChem BioAssay (Tox21).
# Results filed as inconclusive are left out. Where a call stands in place of a potency, no number is given. A number with no mark means an inactive call. Calls of active or inactive are those of the source. Calls follow the shape of the dose curve; as a rule, active = well fitted cell-killing curve with a large enough effect in the repeat runs; inconclusive = weak or mixed curves, or effect the other way; inactive = flat fitted curve, though single readings scatter.
# Assay: qHTS RealTime-Glo MT Cell Viability Assay in HEK293 cells - 8 hour (AID 1224887); also: nearly all actives have a fitted effect of over 50% in size; as to activity change, negative = cytotoxicity: top concentration of the series differs between compounds
# Details: RealTime-Glo luminescence; series mostly up to 76.8 µM
# Excerpt: U.S. Tox21 Program National Center for Advancing Translational Sciences [NCATS] NIH Chemical Genomics Center [NCGC] U.S. Environmental Protection Agency [EPA] National Institutes of Environmental Health Sciences [NIEHS] National Toxicology Program [NTP] U.S. Food and Drug Administration [FDA] Tox21 Assay Overview: Measure of cell viability is critical in the cell-base assay. Analysis of cell viability is necessary for the characterization of cell responses to cytotoxic drugs and environmental stress. A RealTime-Glo MT Cell Viability Assay to monitor cell viability in real time of continues cell culture during 40 hours of compound treatment was used to screen Tox21 10K library compounds in Hek293 cells. The RealTime-Glo MT Cell Viability Assay is a nonlytic, homogeneous, bioluminescent method to measure cell viability in real time using a simple, plate-based method. The assay involves adding NanoLuc luciferase and a cell-permeant prosubstrate to cells in culture. Viable cells reduce the proprietary prosubstrate to generate a substrate for NanoLuc luciferase. This substrate diffuses from cells into the surrounding culture medium, where it is rapidly used by the NanoLuc Enzyme to produce a luminescent signal. The signal correlates with the number of viable cells, making the assay well suited for cytotoxicity studies.
# Tox21 Assay Protocol Summary: The mixture of Hek293 cell suspension and reagents were dispensed at 600cells/6 ul/well in 1536-well tissue culture treated black solid bottom plates using a Multidrop dispenser. After the assay plates were incubated at a 37 C/5% CO2 incubator for 5 hours, 23 nL of compounds dissolved in DMSO, positive and negative controls was transferred to the assay plate by a pintool work station. The plates were incubated at 37 C for 40 hours. The luminescence intensity were measured at 0h, 8h, 16h, 24h, 32h and 40h time points using ViewLux plate reader during compound treatment.
# Potency is read from the fitted curve at half-maximal effect.
SMILES,Potency,"activity change, negative = cytotoxicity"
CC(C)=CC(=O)O,inactive,
CCc1cc(S(=O)(=O)O)c2cc(C(C)C)cccc1-2,inactive,
CCCCCCCCCCCCCCCCCC(=O)OCCCCCCCCCCCCCC(C)C,inactive,
CC(O)CN(CCCN(C)C)CCCN(C)C (stereo not given),inactive,
CCCCCCOC(=O)CC(CC(=O)OCCCCCC)(OC(=O)CCC)C(=O)OCCCCCC,inactive,
CCN1CCCC1CNC(=O)c1cc(S(N)(=O)=O)ccc1OC (stereo not given),inactive,
COc1cccc(OC)c1,inactive,
CCCCCCC(=O)OCC,inactive,
CCn1cc(C(=O)O)c(=O)c2cc(F)c(N3CCN(C)CC3)cc21,,7.74% [at 15.8 µM]
OCC(CO)(CO)COCC(CO)(CO)CO,inactive,
CCOC(=O)Nc1ccc2c(c1)N(C(=O)CCN1CCOCC1)c1ccccc1S2,inactive,
CCCCCN(CCCCC)C(=O)C(CCC(=O)O)NC(=O)c1ccc(Cl)c(Cl)c1 (stereo not given),inactive,
O=C(O)c1ccccc1S,inactive,
Cc1ccc(N)cc1[N+](=O)[O-],inactive,
C=C(C)[C@H]1CC=C(C)CC1,inactive,
CCCC(C)C(=O)O (stereo not given),inactive,
CCN1CCCC(OC(=O)C(c2ccccc2)c2ccccc2)C1 (stereo not given),inactive,
CCCCc1ccc(N)cc1,inactive,
CCCc1ccc(N)cc1,inactive,
CCCOc1ccccc1-c1nc2n[nH]nc2c(=O)[nH]1,inactive,

SMILES,Potency,"activity change, negative = cytotoxicity"
NCCN1CCNC1=O,inactive,
CCCCCCCCN(C)CCCCCCCC,inactive,
NCCNC(=O)c1ccc(Cl)cn1,inactive,
C#CC(O)CCCCC (stereo not given),inactive,
CN(C)CCn1nnnc1SCC1=C(C(=O)O)N2C(=O)[C@@H](NC(=O)Cc3csc(N)n3)[C@H]2SC1,inactive,
CCC(C)OC(=O)N1CCCCC1CCO (stereo not given),inactive,
C=CCSCC1Nc2cc(Cl)c(S(N)(=O)=O)cc2S(=O)(=O)N1 (stereo not given),inactive,
O=c1[nH]c(=O)n([C@H]2O[C@H](CO)[C@@H](O)[C@@H]2O)cc1/C=C\Br,inactive,
C=C(C)C1CC=C(C)C(O)C1 (stereo not given),inactive,
CC(C)N1C(=O)c2ccccc2C1=O,inactive,
CCCC(C)CO (stereo not given),inactive,
CC(C)CCCC(C)CCCC(C)CCCCC(C)CCCC(C)CCCC(C)C (stereo not given),inactive,
CCCCCCCCCCCCCCC,inactive,
CCCCOCC(C)OCC(C)O (stereo not given),inactive,
c1ccc(CCCc2ccccn2)cc1,inactive,
C[C@H](O)C(=O)Nc1c(I)c(C(=O)NC(CO)CO)c(I)c(C(=O)NC(CO)CO)c1I,inactive,
CC(C)COC(=O)c1ccccc1O,inactive,
c1cc(CN2CCCCC2)cc(OCCCNc2nc3ccccc3s2)c1,9.52 µM (active),
CCO[Si](CCCN=C=O)(OCC)OCC,inactive,
CCOC(=O)[C@H](CCc1ccccc1)N[C@@H](C)C(=O)N1CCC[C@H]1C(=O)O,inactive,
